# Bioassay records: PubChem, National Center for Advancing Translational Sciences (NCATS)
# Compounds with a hit are over-represented: about 14% of the library has one in this group of screens.
# Marburg entry inh = inhibitors of Marburg virus binding or cell entry. actives 1.8% (n = 300,000). Potency, µM (series often up to 37.8 µM), actives largely listed as inhibitors. Marburg virus pseudotyped entry inhibition, cell reporter; calls by dose curve; tested in HEK293 cells
# HCMV inh = blocks human cytomegalovirus replication; HFF cells, HCMV-luciferase reporter, 72 h; active compounds read low; actives 4.5% (n = 410,000); activity change, negative = inhibition, % at 57.5 µM; in the data active = activity change below about -60%; inconclusive = no clear call, values can overlap the other calls; inactive = above about -39%
#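 Screen run at 2 compound doses on HFFs infected with reporter HCMV, MOI 1 PFU/cell. Luciferase activity from cell lysates at 72 h post infection gave inhibition relative to buffer-only and Salinomycin wells.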
# HCV inh = inhibitors of hepatitis C virus infection. Huh7.5.1 HCVcc-Cre infection, luciferase reporter, 44 h. Potency, µM (series often up to 41.8 µM), hits mostly inhibitors. actives 3.4% (n = 340,000)
#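 Compounds are dispensed onto cells plated 4 h earlier at 1,000 per well, with HCVcc-Cre virus (about 0.5 moi) added next. Following 44 h of culture, luminescent signal is measured for 15 sec after 15 min with substrate at room temperature.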
# Pf growth 48h = P. falciparum growth inhibition at 48 hours (one generation) | Potency, µM (highest dose often 28.7 µM), hits mostly inhibitors | P. falciparum luciferase growth in erythrocytes, 48 h | actives 5.9% (n = 310,000)
#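 Parasite viability was followed by luminescence of a genomically integrated firefly luciferase. Cultures held 0.1% parasitemia at 2% hematocrit (final), incubated under 5% CO2 at 37 C.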
# Pf growth 96h = P. falciparum growth inhibition at 96 hour, primary screen for plastid delayed-death inhibitors. P. falciparum luciferase reporter growth, 96 h. Potency, µM (top dose mostly 28.7 µM), usual class: inhibitors. actives 6.9% (n = 320,000). AID 504834
#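 Parasite growth measured via integrated firefly luciferase reporter in P. falciparum. Infected erythrocytes at 2% hematocrit, 0.05% parasitemia final were treated 96 hours at 37 C under 5% CO2, and luminescence was read.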
# LASV entry inh = blocks Lassa virus binding to or entry into cells. Potency, µM (titrated, usually from 37.9 µM), actives largely listed as inhibitors. actives 1.2% (n = 300,000). AID 540256. Lassa virus pseudotype entry inhibition, cell reporter; calls by dose curve; tested in HEK293 cells; note: nearly all actives have a fitted effect of over 50% in size
# Numbers stand for hits; . = inactive; ? = inconclusive; / = no result shown; [ ] = another dose, or the depositor's remark. Unless noted, calls come from the whole dose curve; as a rule, active = well fitted inhibition curve with a large enough effect; inconclusive = small, poorly fitted or top-dose-only effect, or another doubt; inactive = no such curve, though single readings can be large or run the other way.
SMILES,Marburg entry inh,HCMV inh,HCV inh,Pf growth 48h,Pf growth 96h,LASV entry inh
COc1ccc(C2c3[nH]c4ccccc4c3CCN2C(=O)CCC2CCCC2)cc1 (stereo not drawn),/,-82,/,/,/,?
COC(=O)C1=C(C)N(Cc2cccc(C(F)(F)F)c2)C(=NCc2ccc(C(F)(F)F)cc2)NC1c1ccc(C(F)(F)F)cc1 (stereo not drawn),/,-101,/,/,/,/
CCC(CC)C(=O)Nc1cccc(-c2nc3ncccn3c2C)c1,/,.,/,/,/,.
NNC(=O)c1ccc(OCC2CC(c3ccc(Cl)cc3)=NO2)cc1 (stereo not drawn),?,-95,?,8.3µM,?,?
CCc1nn2cc(C(=O)c3cc(C)ccc3O)cnc2c1-c1ccc(F)cc1,?,.,?,2.62µM,.,.
COc1ccc(Cl)cc1NC(=O)CC1S/C(=N/N=C2CCCCCC2)NC1=O (stereo not drawn),/,.,.,?,13µM,/
Cc1ccc(SC[C@H](Cc2ccccc2)N2CCN(C)CCC2=O)cc1,/,.,.[8.37 µM],11.7µM,?,/
O=C(Cc1ccc(S(=O)(=O)N2CCCCC2)s1)Nc1ccc(F)cc1F,.,.,?,.,13µM,.
COc1cccc(C(=O)Nc2ccccc2NC(=O)c2cccc(OC)c2)c1,.,.,.,.,15µM,.
CCOC(=O)CCC(NC(=O)CCC(=O)NC(CCC(=O)OCC)C(=O)OCC)C(=O)OCC (stereo not drawn),.,.,.,.,?,.
Cc1cccc(C)c1OCC(=O)NC1CC1,/,.,.,2.9µM,.,/
COCCn1c(C)cc(C2=NNC(=Nc3ccccc3F)SC2)c1C,?,-73.0,.,/,3.7µM,2µM
COc1ccc(C2CN=NC23CCc2ccccc2C3=O)cc1 (stereo not drawn),/,.,.,13µM,?,/
CCCCn1c(=N)n(CCOc2ccccc2OC)c2ccccc21,?,-71,/,/,/,?
Cc1ccccc1Cn1cc(NC(=O)c2cc3nc(-c4ccco4)cc(C(F)(F)F)n3n2)cn1,.,.,10µM,?,.,.
CCCc1ccc(C(=O)NC(=O)c2ccccc2O)cc1,8.9µM,-89,?,0.066µM,0.37µM,10µM
CN(C)CCNc1ccc(CO)c2oc3ccc(O)cc3c(=O)c12,?,-99,?,/,/,?
Cc1ccc(C)c(N2CCN(C(=O)Cn3cnc4onc(-c5ccc(F)cc5)c4c3=O)CC2)c1,/,.,/,/,/,.
COc1ccc(C)cc1NC(=O)C1CCN(C(=O)C2CC(=O)N(c3ccc(C)cc3)C2)CC1 (stereo not drawn),.,.,.,.,.,.
CNC(=O)Nc1cccc(C(F)(F)F)c1,.,.,.,.,/,.
O=c1[nH]c2ccc(S(=O)(=O)N3CCCCC3)cc2o1,.,.,.,.,10.4µM,.
Cc1ccc(S(=O)(=O)Nc2ccc(-c3csc(-c4ccccc4)n3)cc2)cc1,.,.,10µM,.,.,?
CC(=O)N1CCc2cc(S(=O)(=O)NC(CC(C)C)C(=O)Nc3cc(C(=O)O)ccc3C)ccc21 (stereo not drawn),.,.,.,.,0.294µM,.
CCN(CC)c1c(C)nc2ccc(C(=O)Nc3cc(-c4ccccc4)ccc3OC)cn12,/,.,/,/,/,/
Cc1ccc(Cn2c(SCc3ccc(C(=O)NC4CCCCC4)cc3)nc3ccncc32)cc1,.,?,/,/,/,/
SMILES,Marburg entry inh,HCMV inh,HCV inh,Pf growth 48h,Pf growth 96h,LASV entry inh
CCCCNC(=O)CSc1nc2cc3c(cc2c(=O)n1CCCC(=O)NCc1ccc(OC)cc1)OCO3,/,.,/,/,/,.
Cc1nc2scc(C)n2c(=O)c1S(=O)(=O)Nc1cccc(C(F)(F)F)c1,.,.,/,/,/,.
CCS(=O)(=O)c1ncc(Cl)c(C(=O)Nc2ccc(S(=O)(=O)N3CCCC(C)C3)cc2)n1 (stereo not drawn),?,-101.3,12.6µM,.,.,?
CCCCCc1ccc(-c2cn(CCc3c[nH]c4ccccc34)nn2)cc1,/,-61,?,.,?,/
CCC1=NN(C(=O)c2ccccc2Br)C(O)(c2ccc(Br)cc2)C1 (stereo not drawn),/,.,.,?,.,/
COc1ccc(NC2CCCN(C(=O)CSc3ccncc3)C2)cc1 (stereo not drawn),.,.,/,.,.,.
CC(C)CCNC(=O)c1onc(CSc2ccc(Cl)cc2)c1C(=O)NCCC(C)C,/,.,.,?,?,/
NS(=O)(=O)c1ccc(N/N=C/c2ccccn2)c([N+](=O)[O-])c1,?,-63.6,?,.,.,?
Cn1c(=O)c2cc(NC(=O)OCCF)ccc2n1Cc1cccc(C(F)(F)F)c1,/,.,/,/,/,/
Cc1ccc(N2CC(C(=O)OCC(=O)Nc3c(C)cccc3C)CC2=O)cc1 (stereo not drawn),/,.,/,/,/,/
Cc1occc1C(=O)N/N=C/c1ccc(-c2ccccc2)cc1,?,.,.,.,.,7.94µM
CC1=C[C@@H](C)O[C@@]2(C1)C(=O)Nc1cccc(Br)c12,.,/,/,/,/,?
COc1cccc(/C=C2\Oc3cc(OCC(=O)N4CCCC4)ccc3C2=O)c1OC,/,.,.,13µM,10µM,/
Cn1c(C(=O)NCc2ccc(F)cc2)cc2c(=O)n(C)c3ccccc3c21,.,.,/,/,/,.
CCc1ccccc1NC(=O)CN(C)C(=O)c1cccc(S(=O)(=O)N2CCCCCC2)c1,/,.,?,?,?,/
COCCN1C(=O)COCc2cc(-c3ccc4c(c3)OCO4)ccc21,/,.,/,/,/,/
CC1=Nc2ccccc2/C1=C/c1c(O)n(C)c(=O)[nH]c1=O,?,.,.,.,.,.
Cc1cccc(NC(=O)c2nc[nH]c2C(=O)N[C@@H](C)CO)c1,/,.,/,/,/,/
O=C(Nc1nnc(S(=O)(=O)N2CCCc3ccccc32)s1)c1ccccc1Cl,/,.,/,/,/,.
